Experimental findings from PubChem BioAssay (NCI) are described below.

Compounds without any hit were thinned out: in the full panel of roughly 83,000, 20% have a hit.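 A percent growth of 40 corresponds to 60% growth inhibition; 0 means no net growth; -100 means all cells died. Active threshold: below 10.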 Activity calls are given as the source filed them.

The subject of this experiment is NCI-H23 lung. The experiment in a line: NCI-60 one-dose screen, 48 h (100 = growth as untreated, 0 = no growth, -100 = all killed). The conditions noted are these: 10 µM unless noted.
With `O=Nc1c(O)ccc2ccccc12.O=Nc1c(O)ccc2ccccc12.O=Nc1c([O-])ccc2ccccc12.[Fe+3]`, the growth was 87% (inactive). With `COc1cccc(C(=O)Cn2cc(/C=C(\C#N)S(=O)(=O)c3ccccc3)c3ccccc32)c1` the figure was 90.4% (inactive); with `CC(=O)O[C@@H]1/C=C/C(=O)N[C@@H](C)CCC/C=C/[C@@H]2CCC[C@H]21`, 98.2% (inactive); with `CC(C)(C)c1ccc(C2CC(=O)C3=C(C2)Nc2ccccc2N(C(=O)c2ccccc2Cl)C3c2ccc(F)cc2)cc1` (stereo not drawn), 3.17% (active). With `O=C1/C=C/[C@@H](O)[C@@H]2C[C@@H](O)C[C@H]2/C=C/CCCCO1` the figure was 13% (inactive). With `CN1CCN(c2nc(Nc3ccc(O)cc3)nc3ccccc23)CC1` the figure was 74.8% (inactive); with `O=C(NN1C(=O)CSC1c1ccc(Cl)cc1)c1[nH]c2ccc(F)cc2c1-c1ccccc1` (stereo not drawn), 57.8% (inactive). In the case of `CSc1nc2c(c(=O)n1C)N=C1c3ccccc3C(=O)C1C(c1ccccc1)N2` (stereo not drawn), the growth is 85% (inactive). With `CCCC(=O)CC(C)=O.CCCC(=O)CC(C)=O.[Cu]` the figure was 97.3% (inactive). As for `N#C/C(=C\c1c(-c2ccccc2)[nH]c2ccccc12)S(=O)(=O)c1ccccc1`, the figure is 40.7% (inactive). Consider `O=C(Nc1ccc(Cl)cc1)c1cc2ccccc2cc1OP(=O)(O)O`, for which the growth was -0.361% (active). With `COc1ccc(/C=C2\N=C(c3ccccc3)N(c3ccc(-c4nc5ccc(C)cc5s4)cc3)C2=O)cc1` the figure was 87.1% (inactive).

Regarding `CSc1nc2c(c(=O)[nH]1)N=C1c3ccccc3C(=O)C1C(c1ccccc1)N2` (stereo not drawn), the growth is 62% (inactive).
